In the library only some 11% were active in any assay of this set; here they are far more common.
Luciferase inh – blocks purified firefly luciferase enzyme activity; P08659; purified P. pyralis luciferase, luminescence, biochemical; Potency, µM (titrated, usually from 115 µM), most hits filed as inhibitors; 76,000 tested, 2.5% active; note: nearly all actives have a fitted effect of over 65% in size
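Cell-free enzyme assay, 10nM P. pyralis luciferase, luciferin and ATP each at 10uM. Inhibition profiled over a 6-point titration, read as luminescence.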
HEK cytotox – HEK 293 cell cytotoxicity | HEK 293 viability, ATP luminescence (CellTiter-Glo), 48-72 h | Potency, µM (series often up to 115 µM), for the others: top-dose activity change, negative = cytotoxicity, usual class: inhibitors | 94,000 tested, 6.6% active | AID 1345083; note: nearly all actives have a fitted effect of over 60% in size
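Cytotoxicity was scored by loss of ATP-coupled luminescence (CellTiter-Glo) in HEK 293 cells. Compound treatment ran 48 or 72 hr at 37 degree Celsius, 5% CO2, 95% humidity.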
3T3 cytotox – cytotoxic compounds in NIH 3T3 cells; NIH 3T3 viability, CellTiter-Glo ATP luminescence, 48-72 h; 94,000 tested, 4.3% active; Potency, µM (series often up to 96.7 µM), inactives show top-dose activity change, negative = cytotoxicity, usual class: inhibitors; AID 1345082; note: nearly all actives have a fitted effect of over 55% in size
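Cytotoxicity is measured as loss of cellular ATP: NIH 3T3 cells (400/well) are exposed to compound for 48 or 72 hr at 37 °C, then CellTiter-Glo luminescence is imaged after 10 min at room temperature.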
hNpr1 antagonist – blocks ANP-stimulated signaling of human Npr1 receptor | Potency, µM (doses to about 46.3 µM), inactives show at the top dose activity change, negative = inhibition, usual class: inhibitors | 76,000 tested, 1.6% active | HEK293 hNpr1 GloSensor cGMP, ANP-stimulated luminescence | AID 1347048; calls by dose curve; note: nearly all actives have a fitted effect of over 60% in size
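Compound pre-incubated 30 min at room temperature on GloSensor-loaded HEK293 cells stably carrying hNpr1 and the pGS-40F cGMP biosensor. Stimulation uses hNppA at 0.1 nM final; luminescence is taken at baseline and 20 min post-agonist.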
Active calls of the source: *; i = inactive; ? = inconclusive; / = no result shown; ! = not confirmed by another sample; [ ] = dose if it differs, or a comment. Unless noted, calls come from the whole dose curve; as a rule, active = well fitted curve in the direction sought with a large enough effect; inconclusive = small, poorly fitted or top-dose-only effect, or another doubt; inactive = no such curve, though single readings can be large; an effect the other way counts as inactive or inconclusive. % is set by controls: 0 for no effect and ±100 for the full control effect; potency is the fitted concentration of half-maximal effect.

SMILES	Luciferase inh	HEK cytotox	3T3 cytotox	hNpr1 antagonist
Cc1ccc(N2CCC(N[C@@H]3CC[C@@H](N)C3)CC2)cc1Cl	i	7.9µM*	10µM*	1%
O=C(NCc1ccc(F)cc1)C1CCc2nnc(C3CCN([S+](=O)([O-])c4ccccc4Cl)CC3)n21 (centres undefined)	/	i	-3%	/
O=C(O)Cn1ccc2cc(OCC3CCN(C(=O)CCC(F)(F)F)CC3)cnc21	i	-11%[172 µM]	89µM*	-9%[70.6 µM]
Fc1ccc(Cn2ccnc2-c2ccccn2)c(Cl)c1	i	?	?	-4%
O=C(CN1C(=O)NC(c2ccc(Cl)cc2)C2=C1COC2=O)Nc1cc(F)ccc1F (centres undefined)	i	45µM*	?	-17%
Cc1noc(C)c1Cc1ccc(C(=O)N2CC(N(Cc3cccnc3)CC(C)C)C2)o1	i	?	?	-3%
COCCCNC(=O)c1cc(C(C)(C)C)nc2c1cnn2C	/	-12%[172 µM]	?	/
O=C(c1ccc(C(F)(F)F)cc1)N1CCCC2(CN[S+](=O)([O-])c3ccccc3N2)C1 (centres undefined)	i	-14%	-16%	-1%
COc1ccccc1-c1ccc(CN2CCCCC2C(=O)NCC(F)F)cc1 (centres undefined)	/	?	45µM*!	/
O=C(NC1CCN(c2nccc(Nc3ccccc3Cl)n2)CC1)c1ccccc1Cl	/	40µM*	?	/
COc1ccc(-c2ccc3ncc(Nc4ccccc4)n3n2)cc1OC	i	35µM*	20µM*	1%[70.6 µM]
CC(C)c1noc(-c2ccn3c(CNC(=O)c4cccc(N(C)C)c4)nnc3c2)n1	28µM*	?	?	-9%
O=C(COc1ccc(F)cc1)N1CC(Oc2ccc(-c3nc(-c4ccccc4)no3)cc2)C1	?	?	-15%	-3%
O=C(NCCC1=CCCCC1)c1ccc(Cn2ccn3nc4c(c3c2=O)CCCC4)cc1	i	40µM*	?	-22%
Cc1ccc(C2Cn3nnc(C(=O)N4CCC(C(=O)NCc5ccccc5)CC4)c3CO2)cc1 (centres undefined)	40µM*	3%	-8%	3%
COc1cccc(-c2cc(C3CCN(S(=O)(=O)c4ccc(F)cc4F)CC3)[nH]n2)c1	i	25µM*	?	?
Nc1ncccc1CN1CCCC12CCN(c1ccc(C(F)(F)F)cn1)CC2	i	?	?	-25%
Cn1nc(-c2ccncc2)cc1NC(=O)C1CC1	/	-1%[172 µM]	-21%[138 µM]	/
COCCNC(=O)N1CCCC(c2noc(COc3ccccc3)n2)C1 (centres undefined)	i	-13%	-17%	-13%
Cc1ccccc1CN1Cc2nc(-c3cnn(C)c3)ccc2OCC1=O	i	100µM*	32µM*	4%[70.6 µM]
CN1CCN(c2ccc3ncc(Nc4ccc(OC(F)(F)F)cc4)n3n2)CC1	i	50µM*	35µM*	-20%[70.6 µM]
COc1ccc(-c2ccc3nc(-c4ccccc4C)oc3c2)c(OC)c1OC	i	?	?	-13%
CC(=O)Nc1ccc(C(=O)NC2CCN(c3cc(-c4ccccc4)[nH]n3)C2)cc1 (centres undefined)	i	0%	-3%	-9%
COCc1ccc(CN2CCC(Oc3ccc(C(=O)NC4CCCC4)cc3Cl)CC2)o1	i	35µM*	?	-17%
N#Cc1cccc(-c2ccnc(N[C@H]3CO[C@H]4[C@@H]3OC[C@H]4OC(=O)Nc3cccc(C(F)(F)F)c3)n2)c1	i	28µM*	-22%	?
SMILES	Luciferase inh	HEK cytotox	3T3 cytotox	hNpr1 antagonist
CCC1Oc2ccc(NS(=O)(=O)c3ccccc3)cc2CN(Cc2ccc(F)cc2)C1=O (centres undefined)	i	35µM*	?	-5%
CC(C)c1ccc(CN2CC(CNc3cccnc3)C3(C2)CN(c2ccccc2)C3)cc1 (centres undefined)	i	50µM*	35µM*	?
O=c1[nH]c(C2CCCN(Cc3cccc(-c4ccc(F)cc4F)c3)C2)nc2ccc(F)cc12 (centres undefined)	i	40µM*	?	?
Cc1nn2c(c1-c1cccnc1N1CCOCC1)N(C(=O)Cc1ccc(Cl)cc1)CCC2	i	?	?	1%
O=C(C1COc2ccccc2C1)N1CCC(n2c(=O)[nH]c3ccccc32)CC1 (centres undefined)	i	22µM*	?	?
CN1CCC2(C1)CN(CC1CCOCC1)c1ccc(C(=O)Nc3ccccc3)cc12 (centres undefined)	50µM*	100µM*	?	-15%[70.6 µM]
Cc1cccc(N(C)C(=O)Cn2c(-c3cccc(Cl)c3)nc(C)c(CCO)c2=O)c1	i	35µM*	?	-9%
CCN1c2cc(C(=O)Nc3cccc(C#N)c3)ccc2C(=O)N2CCCCCC21 (centres undefined)	i	16µM*	?	-14%
